The test system of one experiment is CRL-7250. Kind of experiment: Cytotoxic Profiling of Annotated Libraries Using Quantitative High-Throughput Screening (AID 1296008). Further: nearly all actives have a fitted effect of over 60% in size. As to conditions: Five cell lines viability, CellTiter-Glo ATP luminescence, 48-72 h; max response: active compounds read low. The gist of the method:
(§1)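 Cytotoxicity was measured as CellTiter-Glo ATP luminescence, read after 10 min at room temperature. Compound treatment of the cells lasted 48 or 72 hr at 37 degrees Celsius in a qHTS format.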

The subject of another experiment is HEK293. Described as above. As to conditions: Five cell lines viability, CellTiter-Glo ATP luminescence, 48-72 h; max response: active compounds read low. In short, it runs like this: as §1

Inconclusive results are not listed. A number with no mark means an inactive call. Calls of active or inactive are those of the source. The call rests on the fitted dose curve; in most records, active means well fitted inhibition curve with a large enough effect; inconclusive means small, poorly fitted or top-dose-only effect; inactive means flat fitted curve, though single readings scatter.
On the % scale 0 is the no-effect control and ±100 the full control effect.

For the compound `CCCCC(CC)COC(=O)c1ccccc1C(=O)O` (stereo not given), the max response in the experiment with CRL-7250 was -9.5%. The result with HEK293 was inactive.
For `O=C(CCCl)NCCc1ccccc1`, the result in the experiment on CRL-7250 was inactive. The max response in the experiment with HEK293 is -1.92%.
`COc1ccc2c(c1)CCCC2=O`: the results for the max response in the experiment on CRL-7250 and with HEK293 were -5.59% and -10.4%, respectively.
`Nc1c(NC/C=C\COc2cc(CN3CCCCC3)ccn2)c(=O)c1=O`: the max response in the experiment with CRL-7250 is -21.7%; in the experiment with HEK293, -20.2%.
Take `O=C(O)Cn1cnnn1`: the max response in the experiment with CRL-7250 was -0.376%. For the same compound, the result in the experiment on HEK293 was inactive.

For the origin of these results see PubChem BioAssay (NCATS).
